Data published in the supplement of paper PMC12669032.
Values joined by “and” are separate entries in the source; they are usually repeats but may differ in a detail not shown here. Equal entries are not always repeated.

test system: Eubacterium rectale; experiment: growth AUC relative to DMSO control (median of replicates) (fraction); higher = more growth (less inhibition), active = hit call of the paper; details: 20 µM; 24 h;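 active = AUC reduced over 20% with Padj below 0.05 in at least 2 of 3 replicates; inactive = otherwise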
How it was run: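 Each value is the median of three biological replicates, grown on separate days, of a gut bacterial monoculture incubated anaerobically at 37 °C in mGAM with 20 µM compound (1% DMSO). Cultures started at OD600 0.05 and were read at OD600 hourly for 24 h, with the minimum OD set to 0. Area under the growth curve was normalised to the plate median of solvent-only wells, or to row and column medians on the industrial chemical plate.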

Row | Compound | growth AUC
1 | Cc1cccc(C)c1N | 0.997 (inactive)
2 | C=CCOC(=O)C(C)(C)OC(=O)c1cc(-n2c(=O)cc(C(F)(F)F)n(C)c2=O)ccc1Cl | 1.05 (inactive)
3 | CCOP(=O)(NC(C)C)Oc1ccc(S(C)(=O)=O)c(C)c1 (centres undefined) | 1.03 (inactive)
4 | Cc1cc(OC(=O)N(C)C)nn1C(=O)N(C)C | 1.01 (inactive)
5 | CCCCCCCCSC(=O)Oc1cc(Cl)nnc1-c1ccccc1 | 0.868 (inactive)
6 | CC1(C(=O)Nc2ccc(O)c(Cl)c2Cl)CCCCC1 | 0.973 (inactive)
7 | CC(Oc1ccc(Oc2ccc(Cl)cc2Cl)cc1)C(=O)O (racemic) | 0.988 (inactive)
8 | C[Si](Cn1cncn1)(c1ccc(F)cc1)c1ccc(F)cc1 | 0.504 (active)
9 | CN(C)C1CSSSC1.O=C(O)C(=O)O | 1.7 (inactive)
10 | COP(=S)(OC)SCn1nnc2ccccc2c1=O | 1.07 (inactive)
11 | CCSC(=O)N1CCCCCC1 | 0.977 (inactive)
12 | O=C(O)c1c(Cl)ccc2cc(Cl)cnc12 | 0.942 (inactive)
13 | CCCSP(=S)(OCC)Oc1ccc(SC)cc1 (centres undefined) | 0.985 (inactive)
14 | Cc1cc(C(F)(C(F)(F)F)C(F)(F)F)ccc1NC(=O)c1cccc(I)c1C(=O)NC(C)(C)CS(C)(=O)=O | 1.09 (inactive)
15 | Cc1cc(Cl)ccc1O | 1.02 (inactive)
16 | COc1cc(OC)nc(NC(=O)NS(=O)(=O)c2ncccc2C(=O)N(C)C)n1 | 0.999 (inactive)
17 | Cc1cccc2sc3nncn3c12 | 0.939 (inactive)
18 | CCC(C)c1cc([N+](=O)[O-])cc([N+](=O)[O-])c1O (centres undefined) | 0.939 (inactive)
19 | CCOP(=S)(OCC)SCSC(C)(C)C | 1.22 (inactive)
20 | CCNc1nc(Cl)nc(NC(C)(C)C#N)n1 | 0.889 (inactive)

Row | Compound | growth AUC
21 | Cc1ccccc1C(=O)Nc1cccc(OC(C)C)c1 | 0.953 (inactive)
22 | N#CN=C1SCCN1Cc1ccc(Cl)nc1 | 0.979 (inactive)
23 | COP(=O)(OC)Oc1ccc(S(C)=O)c(C)c1 (centres undefined) | 0.797 (inactive)
24 | COCC(=O)N(c1c(C)cccc1C)[C@H](C)C(=O)OC | 1.01 (inactive)
25 | CC(=NC#N)N(C)Cc1ccc(Cl)nc1 | 0.908 (inactive) and 0.994 (inactive)
26 | CC1(C)C(C(=O)OC(C#N)c2cccc(Oc3ccccc3)c2)C1(C)C (centres undefined) | 1 (inactive)
27 | CNC(=O)Oc1cc(C)c(N(C)C)c(C)c1 | 1 (inactive)
28 | CN(C)C(=S)SSC(=S)N(C)C | 0.83 (inactive)
29 | CCOP(=S)(OCC)SCn1nnc2ccccc2c1=O | 1.02 (inactive)
30 | [CH3][Hg][Cl] | 0.872 (inactive)
31 | CCCCc1c(C)nc(NCC)nc1OS(=O)(=O)N(C)C | 1.16 (inactive)
32 | CC1(C)[C@H](/C=C(\Cl)C(F)(F)F)[C@@H]1C(=O)O[C@@H](C#N)c1cccc(Oc2ccccc2)c1 | 0.961 (inactive)
33 | CCCN(CCOc1c(Cl)cc(Cl)cc1Cl)C(=O)n1ccnc1 | 0.591 (active)
34 | CCOP(=S)(OCC)Oc1cc(Cl)c(Br)cc1Cl | 1.05 (inactive)
35 | C/C(=N\NC(=O)Nc1cc(F)cc(F)c1)c1ncccc1C(=O)[O-].[Na+] | 1.12 (inactive)
36 | C1=Cc2cccc3cccc1c23 | 0.988 (inactive)
37 | CCc1ccc(C(=O)NN(C(=O)c2cc(C)cc(C)c2)C(C)(C)C)cc1 | 0.937 (inactive)
38 | C#CCOc1ccc(CCNC(=O)C(OCC#C)c2ccc(Cl)cc2)cc1OC (centres undefined) | 1.04 (inactive)
39 | COC(=O)c1ccccc1S(=O)(=O)NC(=O)Nc1nc(C)nc(OC)n1 | 1.05 (inactive)
